The text below walks through data of PubChem BioAssay (NCATS).

Values joined by “and” are separate entries in the source; they are usually repeats but may differ in a detail not shown here. Equal entries are not always repeated. Results filed as inconclusive are left out. Active and inactive are the calls of the source. The call rests on the fitted dose curve; in most records, active means well fitted curve in the direction sought with a large enough effect; inconclusive means small, poorly fitted or top-dose-only effect, or another doubt; inactive means no such curve, though single readings can be large; an effect the other way counts as inactive or inconclusive.

A short description of experiment [1]: qHTS of pediatric cancer cell lines to identify multiple opportunities for drug repurposing: Primary screen for Rh18 cells (AID 1347102). Further: nearly all actives have a fitted effect of over 65% in size. Further: potency means the concentration at half of the fitted maximal effect. The essentials: (§1)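 Cells (500-1,000/well) in growth media were settled 5 h at 37 degrees C, then given compounds for 48 h. Viability was read as CellTiter-Glo luminescence. Primary runs used MIPE at 11 points (0.78 nM-46 µM) and NPC at 8 points (0.59 nM-46 µM); follow-ups used 11 points.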

The nature of experiment [2]: qHTS of pediatric cancer cell lines to identify multiple opportunities for drug repurposing: Primary screen for RD cells (AID 1347104). Further: nearly all actives have a fitted effect of over 55% in size. Further: potency means the concentration at half of the fitted maximal effect. The essentials:
(§2)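 Cells seeded at 500-1,000 cells/well in growth media, rested 5 hours at 37 degrees C, 5% CO2, then dosed; MIPE compounds at 11-point (from 0.78 nM) and NPC at 8-point (from 0.59 nM) final concentrations. Viability by CellTiter-Glo luminescence after 48 hours.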

Experiment [3] is described as follows: qHTS of pediatric cancer cell lines to identify multiple opportunities for drug repurposing: Primary screen for MG 63 (6-TG R) cells (AID 1347105). Further: nearly all actives have a fitted effect of over 50% in size. Further: potency means the concentration at half of the fitted maximal effect. The essentials:
as §2
Background: In qHTS, concentration-response curves come from the screen itself.

The nature of experiment [4]: qHTS of pediatric cancer cell lines to identify multiple opportunities for drug repurposing: Primary screen for control Hh wild type fibroblast cells (AID 1347106).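 Further: series mostly up to about 46 µM; a drop in luminescence marks cytotoxicity and a rise apparent proliferation; nearly all actives have a fitted effect of over 55% in size.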 In outline: as §1
The nature of experiment [5]: qHTS of pediatric cancer cell lines to identify multiple opportunities for drug repurposing: Primary screen for Rh30 cells (AID 1347107). Further: series mostly up to about 46 µM; nearly all actives have a fitted effect of over 75% in size. The essentials:
as §1

Experiment [6] can be described thus: qHTS of pediatric cancer cell lines to identify multiple opportunities for drug repurposing: Primary screen for Rh41 cells (AID 1347108).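 Further: series mostly up to about 46 µM; luminescence drop marks cytotoxic hits; nearly all actives have a fitted effect of over 70% in size.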 In outline:
as §2

The nature of experiment [7]: qHTS of pediatric cancer cell lines to identify multiple opportunities for drug repurposing: Primary screen for OHS-50 cells (AID 1347103). Further: nearly all actives have a fitted effect of over 40% in size. Further: potency means the concentration at half of the fitted maximal effect. In outline: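 Cells (500-1,000/well) rested 5 h, then received compounds for 48 h; metabolically active cells were measured by CellTiter-Glo luminescence. Final concentrations spanned up to 46 µM (MIPE, 11-point) or 0.59 nM-46 µM (NPC, 8-point) in primary screens, 11-point in follow-ups.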

Experiment [8] can be described thus: qHTS of pediatric cancer cell lines to identify multiple opportunities for drug repurposing: Confirmatory screen for NB1643 cells (AID 1347109). Further: nearly all actives have a fitted effect of over 45% in size. Further: potency means the concentration at half of the fitted maximal effect. The essentials:
as §1

Experiment [9] can be described thus: qHTS of pediatric cancer cell lines to identify multiple opportunities for drug repurposing: Confirmatory screen for LAN-5 cells (AID 1347113). Further: nearly all actives have a fitted effect of over 65% in size. Further: potency means the concentration at half of the fitted maximal effect. In outline:
as §1

The nature of experiment [10]: qHTS of pediatric cancer cell lines to identify multiple opportunities for drug repurposing: Confirmatory screen for DAOY cells (AID 1347114). Further: nearly all actives have a fitted effect of over 65% in size. Further: potency means the concentration at half of the fitted maximal effect. The essentials: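 Viability measured as metabolically active cells via CellTiter-Glo luminescence following 48 hours of compound exposure, 11-point dilutions in confirmatory testing. 500-1,000 cells/well plated 5 hours before dosing; controls were DMSO and 2.3 µM bortezomib.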

A short description of experiment [11]: qHTS of pediatric cancer cell lines to identify multiple opportunities for drug repurposing: Confirmatory screen for NB-EBc1 cells (AID 1347115).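 Further: cells exposed to compound for 48 h before the viability read; nearly all actives have a fitted effect of over 45% in size.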 Further: potency means the concentration at half of the fitted maximal effect. In outline: as §1
Experiment [12] is described as follows: qHTS of pediatric cancer cell lines to identify multiple opportunities for drug repurposing: Confirmatory screen for TC32 cells (AID 1347118).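 Further: potency means the concentration at half of the fitted maximal effect; cells exposed to compound for 48 h before the read; nearly all actives have a fitted effect of over 65% in size.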 In outline: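 Luminescent ATP read-out (CellTiter-Glo) of metabolically active TC32 cells after 48 h exposure. Concentration-response curves came from 11-point (MIPE, 0.78 nM–46 µM) or 8-point (NPC, 0.59 nM–46 µM) primary titrations; follow-up used 11 points.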

Experiment [13] in a line: qHTS of pediatric cancer cell lines to identify multiple opportunities for drug repurposing: Confirmatory screen for MG 63 (6-TG R) cells (AID 1347119). Further: nearly all actives have a fitted effect of over 55% in size. Further: potency means the concentration at half of the fitted maximal effect. The essentials: as §1
Experiment [14] in a line: qHTS of pediatric cancer cell lines to identify multiple opportunities for drug repurposing: Confirmatory screen for control Hh wild type fibroblast cells (AID 1347121). Further: nearly all actives have a fitted effect of over 70% in size. Further: potency means the concentration at half of the fitted maximal effect. The essentials:
as §1

The nature of experiment [15]: qHTS of pediatric cancer cell lines to identify multiple opportunities for drug repurposing: Confirmatory screen for U-2 OS cells (AID 1347122). Further: nearly all actives have a fitted effect of over 65% in size. Further: potency means the concentration at half of the fitted maximal effect. The essentials:
as §1

Experiment [16] can be described thus: qHTS of pediatric cancer cell lines to identify multiple opportunities for drug repurposing: Confirmatory screen for Rh41 cells (AID 1347123).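 Further: 48 h compound exposure; nearly all actives have a fitted effect of over 60% in size.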 Further: potency means the concentration at half of the fitted maximal effect. In outline:
as §1

Experiment [17] can be described thus: qHTS of pediatric cancer cell lines to identify multiple opportunities for drug repurposing: Confirmatory screen for RD cells (AID 1347124). Further: potency means the concentration at half of the fitted maximal effect. In outline:
as §1

Experiment [18] can be described thus: qHTS of pediatric cancer cell lines to identify multiple opportunities for drug repurposing: Confirmatory screen for Rh18 cells (AID 1347125). Further: nearly all actives have a fitted effect of over 55% in size. Further: potency means the concentration at half of the fitted maximal effect. The essentials:
as §1

Experiment [19] in a line: qHTS of pediatric cancer cell lines to identify multiple opportunities for drug repurposing: Confirmatory screen for BT-12 cells (AID 1347112). Further: nearly all actives have a fitted effect of over 55% in size. Further: potency means the concentration at half of the fitted maximal effect. The essentials: as §1
The nature of experiment [20]: qHTS of pediatric cancer cell lines to identify multiple opportunities for drug repurposing: Confirmatory screen for BT-37 cells (AID 1347117). Further: nearly all actives have a fitted effect of over 55% in size. Further: potency means the concentration at half of the fitted maximal effect. The essentials: as §1

In the case of `Cn1ccc2cc3c(cc21)CCN3C(=O)Nc1cccnc1`, the Potency entry in experiment [1], in [2], in experiment [3], in experiment [4] and in experiment [6] was “inactive” each time. In addition, in [5], the call was inactive.

Take `N[C@@H](Cc1c[nH]c2ccc(O)cc12)C(=O)O`: the Potency entry in experiment [1], in experiment [2], in experiment [3], in [4] and in [6] was “inactive” in each case. For the same compound, the result in experiment [5] was inactive.

With `CC(CCc1ccc(O)cc1)NCCc1ccc(O)c(O)c1` (configuration not stated), the Potency is 20.9 µM (active) in [1], 5.85 µM (active) in [11] and 20.8 µM (active) in [12]. Besides, the Potency result in experiment [7], in [3], in [4], in experiment [8], in experiment [9] and in [10] was “inactive” in each case. Further, the Potency result in experiment [13], in experiment [14], in experiment [15], in experiment [16], in experiment [17] and in experiment [18] was “inactive” throughout.

Take `O=c1c(-c2ccc(O)cc2)coc2cc(O)cc(O)c12`: the Potency result in experiment [1], in experiment [2], in [3] and in [4] was “inactive” in each case.

For `CC(=O)OCC(CCn1cnc2cnc(N)nc21)COC(C)=O`, the Potency entry in [1], in experiment [2], in experiment [3], in experiment [4] and in experiment [6] was “inactive” in each case. For the same compound, the outcome in experiment [5] was inactive.

For `Clc1ccccc1C(c1ccccc1)(c1ccccc1)n1ccnc1`, the Potency result in experiment [1], in [3] and in experiment [4] was “inactive” throughout. Moreover, in experiment [2], the Potency is 18.7 µM (active).

`CCOC(=O)Nc1ccc(NCc2ccc(F)cc2)nc1N`: the Potency entry in experiment [1], in experiment [2], in [3], in experiment [4] and in experiment [6] was “inactive” in each case. In [5], the result was inactive.

As to `CCC1(c2ccccc2)C(=O)NCNC1=O`, the Potency result in [1], in experiment [7], in [4], in [6], in experiment [19] and in [9] was “inactive” each time. Besides, the Potency entry in [10], in [11], in [20], in [13], in experiment [14] and in experiment [15] was “inactive” in each case. Besides, the Potency result in experiment [16], in experiment [17] and in experiment [18] was “inactive” each time. Moreover, the compound was classed as inactive in experiment [5].

With `Nc1nnc(-c2cccc(Cl)c2Cl)c(N)n1`, the Potency result in experiment [1], in experiment [2], in experiment [3], in experiment [4] and in experiment [6] was “inactive” in each case. For the same compound, the compound was called inactive in [5].

As for `NCCCCCC(=O)O`, the Potency result in [1], in experiment [2], in [3], in experiment [4] and in [6] was “inactive” in each case. Moreover, in [5], the compound was classed as inactive.

In the case of `NCCc1cnc[nH]1`, the Potency entry in experiment [1], in experiment [2], in experiment [3] and in experiment [4] was “inactive” in each case. Also, the call in experiment [5] was inactive.

Turning to `COc1ccc(CCN(C)CCCC(C#N)(c2ccc(OC)c(OC)c2)C(C)C)cc1OC` (configuration not stated), the Potency entry in experiment [1], in experiment [2], in experiment [3], in experiment [4] and in experiment [6] was “inactive” in each case. Besides, the compound was called inactive in experiment [5].

`CN(C)CCC=C1c2ccccc2C=Cc2ccccc21`: the Potency result in [1], in experiment [3], in [4] and in [6] was “inactive” each time. Further, the Potency in experiment [7] is 27.6 µM (active). Moreover, the outcome in experiment [5] was inactive.

Turning to `CN1CCN2c3ccccc3Cc3ccccc3C2C1` (configuration not stated), the Potency result in experiment [1], in [2], in experiment [3] and in [4] was “inactive” in each case. In addition, the call in [5] was inactive.

For the compound `O=C(Nc1ccc([N+](=O)[O-])cc1Cl)c1cc(Cl)ccc1O`, the Potency was 3.72 µM (active) in experiment [1]; 3.26 µM (active) and 1.48 µM (active) in experiment [2]; 3.66 µM (active) and 1.18 µM (active) in experiment [3]; 1.62 µM (active) in experiment [8]; 3.23 µM (active) in experiment [19]; 3.23 µM (active) in experiment [9]. Also, the Potency was 1.02 µM (active) in experiment [10]; 1.44 µM (active) in [11]; 1.44 µM (active) in experiment [20]; 2.04 µM (active) in [12]; 1.62 µM (active) in experiment [13]; 3.62 µM (active) in experiment [14]. In addition, the Potency in experiment [15] is 4.56 µM (active); in experiment [16], 1.15 µM (active); in experiment [17] it was 4.56 µM (active); in experiment [18] it was 3.62 µM (active). In addition, the Potency entry in [4] was “inactive”. Besides, in [5], the outcome was inactive.

Turning to `Cc1cnc(C(=O)NCCc2ccc(S(=O)(=O)NC(=O)NC3CCCCC3)cc2)cn1`, the Potency result in [1], in [2], in experiment [3] and in experiment [4] was “inactive” each time. Moreover, the compound was called inactive in experiment [5].

Turning to `Nc1ccn([C@H]2CC[C@@H](CO)O2)c(=O)n1`, the Potency result in [1], in experiment [2], in experiment [3] and in experiment [4] was “inactive” in each case. In addition, the compound was called inactive in experiment [5].

Take `OCCN(CCO)c1nc(N2CCCCC2)c2nc(N(CCO)CCO)nc(N3CCCCC3)c2n1`: the Potency result in [1], in experiment [4] and in experiment [6] was “inactive” each time. Also, the Potency in experiment [7] was 21.7 µM (active). Further, in experiment [5], the compound was classed as inactive.

As to `COc1ccccc1OCC(O)CN1CCN(CC(=O)Nc2c(C)cccc2C)CC1` (configuration not stated), the Potency entry in experiment [1], in experiment [2], in experiment [3] and in experiment [4] was “inactive” throughout. Besides, the call in experiment [5] was inactive.

Take `Cn1c(=O)c2[nH]cnc2n(C)c1=O`: the Potency entry in [1], in experiment [2], in [3] and in experiment [4] was “inactive” each time.

Turning to `Cc1ccc(C(=O)Nc2ccc(S(=O)(=O)O)c3cc(S(=O)(=O)O)cc(S(=O)(=O)O)c23)cc1NC(=O)c1cccc(NC(=O)Nc2cccc(C(=O)Nc3cc(C(=O)Nc4ccc(S(=O)(=O)O)c5cc(S(=O)(=O)O)cc(S(=O)(=O)O)c45)ccc3C)c2)c1`, the Potency result in [1], in experiment [2], in experiment [3], in [4] and in experiment [6] was “inactive” each time. For the same compound, in experiment [5], the compound was called inactive.

With `CC(C)NCC(O)COc1ccc(CCOCC2CC2)cc1` (configuration not stated), the Potency result in experiment [1], in [2], in experiment [3] and in experiment [4] was “inactive” each time. Moreover, the call in experiment [5] was inactive.

As to `CC1(C)O[C@H]2CC(=O)OC[C@]23[C@H]2CC[C@@]4(C)[C@H](c5ccoc5)OC(=O)[C@H]5O[C@]54[C@]2(C)C(=O)C[C@@H]13`, the Potency result in experiment [1], in experiment [2], in experiment [3], in [4] and in experiment [6] was “inactive” in each case. Besides, the outcome in experiment [5] was inactive.

Take `CN(C)CCOC(c1ccccc1)c1ccccc1`: the Potency entry in experiment [1], in experiment [2], in experiment [3], in [4] and in experiment [6] was “inactive” in each case.

As for `Cc1cc(C(C)(C)C)cc(C)c1CC1=NCCN1`, the Potency entry in experiment [1], in [3] and in [4] was “inactive” throughout. In [5], the compound was called inactive.

As for `Fc1ccc([C@@H]2CCNC[C@H]2COc2ccc3c(c2)OCO3)cc1`, the Potency result in experiment [3] and in experiment [4] was “inactive” throughout.
